From PubChem BioAssay (NCATS)
Results filed as inconclusive are left out. Calls of active or inactive are those of the source. Calls come from the whole dose curve; as a rule, active = well fitted cell-killing curve with a large enough effect; inconclusive = small, poorly fitted or top-dose-only effect; inactive = flat fitted curve, though single readings scatter.

What was measured:
[1] = Cell Viability - LYMP2-009 (AID 968); note: nearly all actives have a fitted effect of over 55% in size
[2] = Cell Viability - LYMP2-011 (AID 969); note: nearly all actives have a fitted effect of over 60% in size
Procedure, shortened: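 In this qHTS cytotoxicity format, compounds are tested across concentrations on human lymphoblastoid cells in complete medium for 24 hours at 37 C. Viability is taken as cellular ATP measured by luciferase luminescence.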

[3] = Cell Viability - LYMP2-013 (AID 970); note: nearly all actives have a fitted effect of over 55% in size
Procedure, shortened: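 Cytotoxicity is scored as a concentration-dependent drop in intracellular ATP in human lymphoblastoid cells after 24 hr compound exposure at 37 C. ATP is quantified by luciferase luminescence, and AC50 values come from Hill-equation modeling.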

[4] = Cell Viability - LYMP2-015 (AID 971); note: nearly all actives have a fitted effect of over 55% in size
Procedure, shortened: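 Cells are seeded at 2500 per well and incubated 5 hr at 37 C. Compounds are added across a concentration series for 24 hr at 37 C. CellTiter-Glo is added, and luminescence is read after 30 min at room temperature.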

[5] = Cell Viability - LYMP2-017 (AID 972); note: nearly all actives have a fitted effect of over 55% in size
Procedure, shortened: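 Cytotoxicity is scored as a concentration-dependent drop in cellular ATP in a human lymphoblastoid line after 24 hr treatment at 37 C. Values are AC50s from Hill-equation modelling.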

[6] = Cell Viability - LYMP2-019 (AID 973); note: nearly all actives have a fitted effect of over 55% in size
Procedure, shortened: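 Cytotoxicity is scored as a concentration-dependent drop in cellular ATP after cells (2500/well) receive compound for 24 hr at 37 C. Tetraoctylammonium bromide serves as positive control.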

[7] = Cell Viability - LYMP2-023 (AID 975); note: nearly all actives have a fitted effect of over 55% in size
Procedure, shortened: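 Steps: seed 2500 human lymphoblastoid cells per well, incubate 5 hr at 37 C, add compound for 24 hr at 37 C, add CellTiter-Glo, hold 30 min at room temperature, read luminescence. AC50 derived by Hill modelling.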

[8] = Cell Viability - LYMP2-025 (AID 976)
Procedure, shortened: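 Acute cytotoxicity is scored as a concentration-dependent fall in intracellular ATP, measured by luciferase luminescence, in human lymphoblastoid LYMP2-025 cells exposed to compound for 24 hours at 37 C. AC50 values come from standard Hill fits.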

[9] = Cell Viability - LYMP2-002 (AID 977);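 note: compound exposure lasted 24 h at 37 °C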
Procedure, shortened: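 In this qHTS viability screen, 2500 human lymphoblastoid cells per well receive compound for 24 hr at 37 C, and luciferase-based ATP luminescence gives the viability signal. Tetraoctylammonium bromide serves as positive control.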

[10] = Cell Viability - LYMP2-006 (AID 978); note: nearly all actives have a fitted effect of over 60% in size
Procedure, shortened: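 Human lymphoblastoid cells, 2500 per well, were preincubated 5 hr at 37 C, then exposed to compounds for 24 hr at 37 C in complete medium. Viability was read as intracellular ATP by CellTiter-Glo luminescence; AC50 from Hill-equation fits of qHTS concentration-response data.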

Measured: Potency
Potency is the fitted concentration of half-maximal effect.

Oc1ccccc1
inactive: [1] | [2] | [3] | [4] | [5] | [6] | [7] | [8] | [9] | [10]

c1ccc2occc2c1
inactive: [1] | [2] | [3] | [4] | [5] | [6] | [7] | [8] | [9] | [10]

CCCC(=O)c1cc(O)c(O)cc1O
inactive: [1] | [2] | [3] | [4] | [6] | [7] | [8] | [9] | [10]

CC(C)C(C)(C)C(C)(C)C(C)(C)S
inactive: [1] | [2] | [3] | [4] | [5] | [6] | [7] | [8] | [9] | [10]

CC(=O)OC/C=C(C)/C=C/C=C(C)/C=C/C1=C(C)CCCC1(C)C
inactive: [8]
active: [4] 50.1 µM | [5] 50.1 µM

CC(C)(C)c1ccc(O)c(O)c1
active: [1] 39.8 µM | [3] 39.8 µM | [4] 31.6 µM | [5] 39.8 µM | [6] 39.8 µM | [10] 50.1 µM

CCCCCCCCCCCCCCCC[n+]1ccccc1
active: [1] 15.8 µM | [2] 20 µM | [3] 25.1 µM | [4] 15.8 µM | [5] 25.1 µM | [6] 20 µM | [7] 39.8 µM | [8] 39.8 µM | [9] 15.8 µM | [10] 12.6 µM

COc1cc(C=O)ccc1O
inactive: [1] | [2] | [3] | [4] | [5] | [6] | [7] | [8] | [9] | [10]

Nc1cccc2c(N)cccc12
inactive: [1] | [2] | [3] | [4] | [5] | [6] | [7] | [8] | [9] | [10]

CC(C)(c1ccc(O)cc1)c1ccc(O)cc1
inactive: [1] | [2] | [3] | [4] | [5] | [6] | [7] | [8] | [9] | [10]

Nc1ccc(O)cc1
active: [1] 31.6 µM | [2] 39.8 µM | [3] 50.1 µM | [4] 31.6 µM | [5] 39.8 µM | [6] 39.8 µM | [7] 50.1 µM | [9] 39.8 µM | [10] 50.1 µM

Cc1cc(C(C)(C)C)c(O)c(C(C)(C)C)c1
inactive: [1] | [2] | [3] | [4] | [5] | [6] | [7] | [8] | [9] | [10]

Nc1c2ccccc2nc2ccccc12
active: [1] 10 µM | [2] 12.6 µM | [3] 12.6 µM | [4] 10 µM | [5] 15.8 µM | [6] 10 µM | [7] 12.6 µM | [8] 12.6 µM | [9] 7.94 µM | [10] 20 µM

OCc1c[nH]c2ccccc12
inactive: [1] | [2] | [3] | [4] | [5] | [6] | [7] | [8] | [9] | [10]

Brc1ccccc1-c1ccccc1
inactive: [1] | [2] | [3] | [4] | [5] | [6] | [7] | [8] | [9] | [10]

Cc1ccc(O)cc1
inactive: [1] | [2] | [3] | [4] | [5] | [6] | [7] | [8] | [9] | [10]

O=C(NO)c1ccccc1
inactive: [1] | [2] | [3] | [4] | [5] | [6] | [7] | [8] | [9] | [10]

O=C(Oc1ccccc1)c1ccccc1O
inactive: [1] | [2] | [3] | [4] | [5] | [6] | [7] | [8] | [9] | [10]

C1=CC2C3C=CC(C3)C2C1 (configuration not stated)
inactive: [1] | [2] | [3] | [4] | [5] | [6] | [7] | [8] | [9] | [10]

O=C(c1ccccc1)c1ccccc1
inactive: [1] | [2] | [3] | [4] | [5] | [6] | [7] | [8] | [9] | [10]

CCCCC(CC)COC(=O)c1ccccc1C(=O)O (configuration not stated)
inactive: [1] | [2] | [3] | [4] | [5] | [6] | [7] | [8] | [9] | [10]
